# In the supplement of paper PMC4466140:
# Columns and labels:
# Test in all cases: SPOT peptide array binding signal intensity (averaged, normalized) (arbitrary units (background-subtracted, floor 0; scale differs between SH3 domains)); higher = stronger binding of the SH3 domain to the peptide
# [1] = biological target: AgAbp1
# Procedure, shortened: (§1)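 Four yeast species supplied the SH3 domains, which were expressed as GST fusions in E. coli BL21(DE3) and purified on glutathione Sepharose. Incubation with cellulose membranes carrying synthetic 15-mer peptides, cysteines exchanged for serines, ran overnight at 4°C at 10 μg/ml in TBS-based blocking buffer. Binding signal is reported as normalized, background-subtracted spot intensity averaged over replicates, in arbitrary units not shared between domains.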
# [2] = biological target: AgBbc1
# Procedure, shortened: as §1
# [3] = biological target: AgBem1-D1
# Procedure, shortened: as §1
# [4] = biological target: AgBzz1-D1
# Procedure, shortened: as §1
# [5] = biological target: AgBzz1-D2
# Procedure, shortened: as §1
# [6] = biological target: AgCyk3
# Procedure, shortened: as §1
# [7] = biological target: AgFus1
# Procedure, shortened: as §1
# [8] = biological target: AgHof1
# Procedure, shortened: as §1
# [9] = biological target: AgHse1
# Procedure, shortened: as §1
# [10] = biological target: AgLsb1
# Procedure, shortened: as §1
# [11] = biological target: AgLsb4
# Procedure, shortened: as §1
# [12] = biological target: AgMyo5
# Procedure, shortened: as §1
# [13] = biological target: AgNbp2
# Procedure, shortened: as §1
# [14] = biological target: AgRvs167
# Procedure, shortened: as §1
# [15] = biological target: AgSho1
# Procedure, shortened: as §1
# [16] = biological target: AgSla1-D1-D2
# Procedure, shortened: as §1
# [17] = biological target: AgSla1-D3
# Procedure, shortened: as §1
# [18] = biological target: CaAbp1-D1
# Procedure, shortened: as §1
# [19] = biological target: CaAbp1-D2
# Procedure, shortened: as §1
# [20] = biological target: CaBbc1
# Procedure, shortened: as §1
# [21] = biological target: CaBem1-D1
# Procedure, shortened: as §1
# [22] = biological target: CaBzz1-D1
# Procedure, shortened: as §1
# [23] = biological target: CaBzz1-D2
# Procedure, shortened: as §1
# [24] = biological target: CaCyk3
# Procedure, shortened: as §1
# [25] = biological target: CaFus1
# Procedure, shortened: as §1
# [26] = biological target: CaHof1
# Procedure, shortened: as §1
# [27] = biological target: CaHse1
# Procedure, shortened: as §1
# [28] = biological target: CaLsb1
# Procedure, shortened: as §1
# [29] = biological target: CaLsb4
# Procedure, shortened: as §1
# [30] = biological target: CaMyo5
# Procedure, shortened: as §1
# [31] = biological target: CaNbp2
# Procedure, shortened: as §1
# [32] = biological target: CaRvs167
# Procedure, shortened: as §1
# [33] = biological target: CaRvs167-3
# Procedure, shortened: as §1
# [34] = biological target: CaSho1
# Procedure, shortened: as §1
# [35] = biological target: CaSla1-D1-D2
# Procedure, shortened: as §1
# [36] = biological target: CaSla1-D3
# Procedure, shortened: as §1
# [37] = biological target: ScAbp1
# Procedure, shortened: as §1
# [38] = biological target: ScBbc1
# Procedure, shortened: as §1
# [39] = biological target: ScBem1-D1
# Procedure, shortened: as §1
# [40] = biological target: ScBzz1-D1
# Procedure, shortened: as §1
# [41] = biological target: ScBzz1-D2
# Procedure, shortened: as §1
# [42] = biological target: ScCyk3
# Procedure, shortened: as §1
# [43] = biological target: ScFus1
# Procedure, shortened: as §1
# [44] = biological target: ScHof1
# Procedure, shortened: as §1
# [45] = biological target: ScHse1
# Procedure, shortened: as §1
# [46] = biological target: ScLsb1
# Procedure, shortened: as §1
# [47] = biological target: ScLsb2
# Procedure, shortened: as §1
# [48] = biological target: ScLsb3
# Procedure, shortened: as §1
# [49] = biological target: ScLsb4
# Procedure, shortened: as §1
# [50] = biological target: ScMyo3
# Procedure, shortened: as §1
# [51] = biological target: ScMyo5
# Procedure, shortened: as §1
# [52] = biological target: ScNbp2
# Procedure, shortened: as §1
# [53] = biological target: ScPex13
# Procedure, shortened: as §1
# [54] = biological target: ScRvs167
# Procedure, shortened: as §1
# [55] = biological target: ScSho1
# Procedure, shortened: as §1
# [56] = biological target: ScSla1-D1-D2
# Procedure, shortened: as §1
# [57] = biological target: ScSla1-D3
# Procedure, shortened: as §1
# [58] = biological target: SpAbp1-D1
# Procedure, shortened: as §1
# [59] = biological target: SpBbc1
# Procedure, shortened: as §1
# [60] = biological target: SpBzz1-D1
# Procedure, shortened: as §1
# [61] = biological target: SpBzz1-D2
# Procedure, shortened: as §1
# [62] = biological target: SpCyk3
# Procedure, shortened: as §1
# [63] = biological target: SpHof1
# Procedure, shortened: as §1
# [64] = biological target: SpHof1-2
# Procedure, shortened: as §1
# [65] = biological target: SpHof1-3
# Procedure, shortened: as §1
# [66] = biological target: SpHse1
# Procedure, shortened: as §1
# [67] = biological target: SpLsb1
# Procedure, shortened: as §1
# [68] = biological target: SpLsb4
# Procedure, shortened: as §1
# [69] = biological target: SpMyo1
# Procedure, shortened: as §1
# [70] = biological target: SpNbp2
# Procedure, shortened: as §1
# [71] = biological target: SpPex13
# Procedure, shortened: as §1
# [72] = biological target: SpRvs167
# Procedure, shortened: as §1
# [73] = biological target: SpSla1-D1-D2
# Procedure, shortened: as §1
# [74] = biological target: SpSla1-D3
# Procedure, shortened: as §1
binder,measurement,setting,value
NSVPIMPTLPPRPYI,SPOT peptide array binding signal intensity,[1],≤ 0
same,SPOT peptide array binding signal intensity,[2],394
same,SPOT peptide array binding signal intensity,[3],102
same,SPOT peptide array binding signal intensity,[4],21
same,SPOT peptide array binding signal intensity,[5],≤ 0
same,SPOT peptide array binding signal intensity,[6],9.5
same,SPOT peptide array binding signal intensity,[7],20.5
same,SPOT peptide array binding signal intensity,[8],118
same,SPOT peptide array binding signal intensity,[9],320
same,SPOT peptide array binding signal intensity,[10],26
same,SPOT peptide array binding signal intensity,[11],2370
same,SPOT peptide array binding signal intensity,[12],71.5
same,SPOT peptide array binding signal intensity,[13],192
same,SPOT peptide array binding signal intensity,[14],50.2
same,SPOT peptide array binding signal intensity,[15],21
same,SPOT peptide array binding signal intensity,[16],≤ 0
same,SPOT peptide array binding signal intensity,[17],≤ 0
same,SPOT peptide array binding signal intensity,[18],≤ 0
same,SPOT peptide array binding signal intensity,[19],5
same,SPOT peptide array binding signal intensity,[20],1090
same,SPOT peptide array binding signal intensity,[21],162
same,SPOT peptide array binding signal intensity,[22],103
same,SPOT peptide array binding signal intensity,[23],3
same,SPOT peptide array binding signal intensity,[24],120
same,SPOT peptide array binding signal intensity,[25],293
same,SPOT peptide array binding signal intensity,[26],15
same,SPOT peptide array binding signal intensity,[27],310
same,SPOT peptide array binding signal intensity,[28],3.25
same,SPOT peptide array binding signal intensity,[29],2280
same,SPOT peptide array binding signal intensity,[30],27.5
same,SPOT peptide array binding signal intensity,[31],400
same,SPOT peptide array binding signal intensity,[32],423
same,SPOT peptide array binding signal intensity,[33],≤ 0
same,SPOT peptide array binding signal intensity,[34],260
same,SPOT peptide array binding signal intensity,[35],52
same,SPOT peptide array binding signal intensity,[36],46
same,SPOT peptide array binding signal intensity,[37],≤ 0
same,SPOT peptide array binding signal intensity,[38],128
same,SPOT peptide array binding signal intensity,[39],≤ 0
same,SPOT peptide array binding signal intensity,[40],3
same,SPOT peptide array binding signal intensity,[41],1
same,SPOT peptide array binding signal intensity,[42],≤ 0
same,SPOT peptide array binding signal intensity,[43],40.5
same,SPOT peptide array binding signal intensity,[44],252
same,SPOT peptide array binding signal intensity,[45],26.5
same,SPOT peptide array binding signal intensity,[46],380
same,SPOT peptide array binding signal intensity,[47],128
same,SPOT peptide array binding signal intensity,[48],3460
same,SPOT peptide array binding signal intensity,[49],2610
same,SPOT peptide array binding signal intensity,[50],668
same,SPOT peptide array binding signal intensity,[51],107
same,SPOT peptide array binding signal intensity,[52],210
same,SPOT peptide array binding signal intensity,[53],1530
same,SPOT peptide array binding signal intensity,[54],834
same,SPOT peptide array binding signal intensity,[55],154
same,SPOT peptide array binding signal intensity,[56],2
same,SPOT peptide array binding signal intensity,[57],72
same,SPOT peptide array binding signal intensity,[58],≤ 0
same,SPOT peptide array binding signal intensity,[59],50
same,SPOT peptide array binding signal intensity,[60],78
same,SPOT peptide array binding signal intensity,[61],0.5
same,SPOT peptide array binding signal intensity,[62],6
same,SPOT peptide array binding signal intensity,[63],6.5
same,SPOT peptide array binding signal intensity,[64],34.5
same,SPOT peptide array binding signal intensity,[65],18.8
same,SPOT peptide array binding signal intensity,[66],214
same,SPOT peptide array binding signal intensity,[67],523
same,SPOT peptide array binding signal intensity,[68],4060
same,SPOT peptide array binding signal intensity,[69],378
same,SPOT peptide array binding signal intensity,[70],76.5
same,SPOT peptide array binding signal intensity,[71],25
same,SPOT peptide array binding signal intensity,[72],1070
same,SPOT peptide array binding signal intensity,[73],≤ 0
same,SPOT peptide array binding signal intensity,[74],21.5
